In PubChem BioAssay AID1159580 (chemical genetic matrix, 2015):
Screen size: about 5,500 compounds; about 2,000 (36%) were called active. Roughly 18% stayed inconclusive and do not appear here. Rule as the data show it: active = normalized growth mostly below about 0.91 (no sharp cut-off); inconclusive = no clear call, values can overlap the other calls; inactive = mostly above about 0.92. The list shows a part of the results.

Assay: chemical genetic growth profiling, strain panel (AID 1159580);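 also: tested at 20 µM; growth read once vehicle control cultures reached saturation at 30 °C; 1 = growth at the plate median or of vehicle wells; lower values mean less growth of the strain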
Details: growth OD
[1] = S. cerevisiae deletion strains, locus YBL105C, strain PKC1, stronger effect = lower value
[2] = S. cerevisiae deletion strains, locus YBR135W, strain CKS1, stronger effect = lower value
[3] = S. cerevisiae deletion strains, locus YBR136W, strain MEC1, stronger effect = lower value
[4] = S. cerevisiae deletion strains, locus YBR160W, strain CDC28, stronger effect = lower value
[5] = S. cerevisiae deletion strains, locus YDL017W, strain CDC7, stronger effect = lower value
[6] = S. cerevisiae deletion strains, locus YDL028C, strain MPS1, stronger effect = lower value
[7] = S. cerevisiae deletion strains, locus YDL108W, strain KIN28, stronger effect = lower value
[8] = S. cerevisiae deletion strains, locus YDL214C, strain PRR2, stronger effect = lower value
[9] = S. cerevisiae deletion strains, locus YDR052C, strain DBF4, stronger effect = lower value
[10] = S. cerevisiae deletion strains, locus YDR226W, strain ADK1, stronger effect = lower value
[11] = S. cerevisiae deletion strains, locus YDR477W, strain SNF1, stronger effect = lower value
[12] = S. cerevisiae deletion strains, locus YER123W, strain YCK3, stronger effect = lower value
[13] = S. cerevisiae deletion strains, locus YER133W, strain GLC7, stronger effect = lower value
[14] = S. cerevisiae deletion strains, locus YFR003C, strain YPI1, stronger effect = lower value
[15] = S. cerevisiae deletion strains, locus YFR019W, strain FAB1, stronger effect = lower value
[16] = S. cerevisiae deletion strains, locus YFR028C, strain CDC14, stronger effect = lower value
[17] = S. cerevisiae deletion strains, locus YGR040W, strain KSS1, stronger effect = lower value
[18] = S. cerevisiae deletion strains, locus YGR052W, strain FMP48, stronger effect = lower value
[19] = S. cerevisiae deletion strains, locus YGR092W, strain DBF2, stronger effect = lower value
[20] = S. cerevisiae deletion strains, locus YHR030C, strain SLT2, stronger effect = lower value
[21] = S. cerevisiae deletion strains, locus YHR079C, strain IRE1, stronger effect = lower value
[22] = S. cerevisiae deletion strains, locus YHR082C, strain KSP1, stronger effect = lower value
[23] = S. cerevisiae deletion strains, locus YHR205W, strain SCH9, stronger effect = lower value
[24] = S. cerevisiae deletion strains, locus YIL147C, strain SLN1, stronger effect = lower value
[25] = S. cerevisiae deletion strains, locus YJL095W, strain BCK1, stronger effect = lower value
[26] = S. cerevisiae deletion strains, locus YJL128C, strain PBS2, stronger effect = lower value
[27] = S. cerevisiae deletion strains, locus YJL157C, strain FAR1, stronger effect = lower value
[28] = S. cerevisiae deletion strains, locus YJR016C, strain ILV3, stronger effect = lower value
[29] = S. cerevisiae deletion strains, locus YJR066W, strain TOR1 (second series), stronger effect = lower value
[30] = S. cerevisiae deletion strains, locus YJR066W, strain TOR1, stronger effect = lower value
[31] = S. cerevisiae deletion strains, locus YKL048C, strain ELM1, stronger effect = lower value
[32] = S. cerevisiae deletion strains, locus YKL067W, strain YNK1, stronger effect = lower value
[33] = S. cerevisiae deletion strains, locus YKL101W, strain HSL1, stronger effect = lower value
[34] = S. cerevisiae deletion strains, locus YKL203C, strain TOR2, stronger effect = lower value
[35] = S. cerevisiae deletion strains, locus YLR113W, strain HOG1, stronger effect = lower value
[36] = S. cerevisiae deletion strains, locus YLR133W, strain CKI1, stronger effect = lower value
[37] = S. cerevisiae deletion strains, locus YLR403W, strain SFP1, stronger effect = lower value
[38] = S. cerevisiae deletion strains, locus YML070W, strain DAK1, stronger effect = lower value
[39] = S. cerevisiae deletion strains, locus YMR205C, strain PFK2 (second series), stronger effect = lower value
[40] = S. cerevisiae deletion strains, locus YNL006W, strain LST8, stronger effect = lower value
[41] = S. cerevisiae deletion strains, locus YNL020C, strain ARK1, stronger effect = lower value
[42] = S. cerevisiae deletion strains, locus YNL183C, strain NPR1, stronger effect = lower value
[43] = S. cerevisiae deletion strains, locus YNL307C, strain MCK1 (second series), stronger effect = lower value
[44] = S. cerevisiae deletion strains, locus YOL136C, strain PFK27, stronger effect = lower value
[45] = S. cerevisiae deletion strains, locus YOR061W, strain CKA2, stronger effect = lower value
[46] = S. cerevisiae deletion strains, locus YOR119C, strain RIO1, stronger effect = lower value
[47] = S. cerevisiae deletion strains, locus YOR231W, strain MKK1, stronger effect = lower value
[48] = S. cerevisiae deletion strains, locus YPL031C, strain PHO85, stronger effect = lower value
[49] = S. cerevisiae deletion strains, locus YPL153C, strain RAD53, stronger effect = lower value
[50] = S. cerevisiae deletion strains, locus YPL209C, strain IPL1, stronger effect = lower value
[51] = S. cerevisiae deletion strains, locus YPL256C, strain CLN2, stronger effect = lower value
[52] = S. cerevisiae deletion strains, locus YPR106W, strain ISR1, stronger effect = lower value
[53] = S. cerevisiae deletion strains, locus YPR111W, strain DBF20, stronger effect = lower value
[54] = S. cerevisiae deletion strains, locus YAL013W, strain DEP1, stronger effect = lower value
[55] = S. cerevisiae deletion strains, locus YBR229C, strain ROT2, stronger effect = lower value
[56] = S. cerevisiae deletion strains, locus YCL061C, strain MRC1, stronger effect = lower value
[57] = S. cerevisiae deletion strains, locus YDL101C, strain DUN1, stronger effect = lower value
[58] = S. cerevisiae deletion strains, locus YDR150W, strain NUM1, stronger effect = lower value
[59] = S. cerevisiae deletion strains, locus YEL061C, strain CIN8, stronger effect = lower value
[60] = S. cerevisiae deletion strains, locus YGR078C, strain PAC10, stronger effect = lower value
[61] = S. cerevisiae deletion strains, locus YGR229C, strain SMI1, stronger effect = lower value
[62] = S. cerevisiae deletion strains, locus YHR087W, strain rtc3, stronger effect = lower value
[63] = S. cerevisiae deletion strains, locus YJR043C, strain POL32, stronger effect = lower value
[64] = S. cerevisiae deletion strains, locus YJR075W, strain HOC1, stronger effect = lower value
[65] = S. cerevisiae deletion strains, locus YLR039C, strain RIC1, stronger effect = lower value
[66] = S. cerevisiae deletion strains, locus YLR058C, strain SHM2 (second series), stronger effect = lower value
[67] = S. cerevisiae deletion strains, locus YLR085C, strain ARP6, stronger effect = lower value
[68] = S. cerevisiae deletion strains, locus YLR262C, strain YPT6, stronger effect = lower value
[69] = S. cerevisiae deletion strains, locus YML094W, strain GIM5, stronger effect = lower value
[70] = S. cerevisiae deletion strains, locus YMR219W, strain ESC1, stronger effect = lower value
[71] = S. cerevisiae deletion strains, locus YMR263W, strain SAP30, stronger effect = lower value
[72] = S. cerevisiae deletion strains, locus YNL128W, strain TEP1, stronger effect = lower value
[73] = S. cerevisiae deletion strains, locus YNL153C, strain GIM3, stronger effect = lower value
[74] = S. cerevisiae deletion strains, locus YNL298W, strain CLA4 (second series), stronger effect = lower value
[75] = S. cerevisiae deletion strains, locus YNL322C, strain KRE1, stronger effect = lower value
[76] = S. cerevisiae deletion strains, locus YNR030W, strain Alg12, stronger effect = lower value
[77] = S. cerevisiae deletion strains, locus YPL055C, strain LGE1, stronger effect = lower value
[78] = S. cerevisiae deletion strains, locus YPL241C, strain CIN2, stronger effect = lower value
[79] = S. cerevisiae deletion strains, locus YPR135W, strain CTF4, stronger effect = lower value
[80] = S. cerevisiae strains, strain wild type, stronger effect = lower value
[81] = S. cerevisiae deletion strains, locus YJL187C, strain SWE1, stronger effect = lower value
[82] = S. cerevisiae deletion strains, locus YOL006C, strain TOP1, stronger effect = lower value

Measured: normalized growth

N/C(CCSc1ccc(Cl)cc1)=N/OC(=O)Nc1ccc(Cl)cc1
active: [8] 0.336 | [11] 0.273 | [12] 0.0987 | [13] 0.286 | [15] 0.108 | [17] 0.247 | [18] 0.118 | [19] 0.275 | [20] 0.104 | [21] 0.118 | [22] 0.114 | [23] 0.253 | [25] 0.111 | [27] 0.371 | [29] 0.0983 | [30] 0.114 | [31] 0.346 | [32] 0.377 | [33] 0.259 | [34] 0.14 | [35] 0.126 | [36] 0.377 | [37] 0.311 | [38] 0.103 | [39] 0.345 | [40] 0.697 | [41] 0.375 | [42] 0.122 | [43] 0.315 | [44] 0.125 | [45] 0.326 | [46] 0.133 | [47] 0.103 | [48] 0.142 | [49] 0.0978 | S. cerevisiae deletion strains, locus YPL204W, strain HRR25, stronger effect = lower value 0.105 | [51] 0.118
inactive: [1] 0.986 | [2] 0.984 | [3] 0.978 | [4] 0.978 | [5] 0.982 | [6] 0.986 | [7] 0.983 | [9] 0.982 | [10] 0.983 | [14] 0.981 | [16] 0.986 | [24] 0.986 | [26] 0.944 | [28] 0.981 | [50] 0.983 | [52] 0.976 | [53] 0.978

COC(=O)CCCCCCCC(=O)Nc1ccc(Cl)cc1
inactive: [54] 0.999 | [55] 0.997 | [56] 0.998 | [57] 0.984 | [58] 0.896 | [59] 1 | [60] 0.997 | [61] 1.03 | [20] 0.999 | [62] 0.983 | [63] 1.01 | [64] 0.985 | [65] 1.01 | [66] 1.01 | [67] 1.01 | [68] 1.02 | [69] 0.975 | [70] 1.01 | [71] 1.01 | S. cerevisiae deletion strains, locus YMR307W, strain GAS1, stronger effect = lower value 1.06 | [72] 1.02 | [73] 0.997 | [74] 1.01 | [75] 1 | [76] 0.997 | [77] 0.929 | [78] 0.991 | [79] 0.955 | [80] 1.02

O=C(CC1NCCN(Cc2ccccc2)C1=O)Nc1ccc(Cl)cc1 (stereo not given)
inactive: [54] 0.993 | [55] 0.995 | [56] 0.981 | [57] 0.968 | [58] 0.993 | [59] 1.01 | [60] 0.99 | [20] 0.955 | [62] 0.97 | [81] 1.01 | [63] 0.971 | [64] 1.02 | [65] 0.988 | [66] 0.998 | [67] 1.01 | [68] 0.994 | [69] 1.01 | [70] 1.01 | [72] 1 | [73] 0.981 | [74] 0.975 | [75] 0.996 | [76] 0.984 | [82] 0.993 | [77] 0.909 | [78] 1 | [79] 0.915

CC(C)c1ccc(COC(=O)Nc2ccc(CSc3ccc(Cl)cc3)o2)cc1
inactive: S. cerevisiae deletion strains, locus YAR019C, strain CDC15, stronger effect = lower value 0.99 | [1] 0.992 | [2] 0.983 | [3] 0.983 | [4] 0.989 | [5] 0.982 | [6] 0.985 | [57] 0.992 | [7] 0.985 | S. cerevisiae deletion strains, locus YDL132W, strain cdc53, stronger effect = lower value 0.982 | [8] 0.934 | [9] 0.993 | S. cerevisiae deletion strains, locus YDR054C, strain cdc34, stronger effect = lower value 0.972 | [10] 0.981 | [11] 0.929 | [12] 0.91 | [13] 0.925 | S. cerevisiae deletion strains, locus YFL009W, strain cdc4, stronger effect = lower value 0.979 | S. cerevisiae deletion strains, locus YFL029C, strain CAK1, stronger effect = lower value 0.983 | [14] 0.983 | [15] 0.935 | [16] 0.988 | [17] 0.923 | [18] 0.952 | [19] 0.921 | [20] 0.871 | [21] 0.886 | [22] 0.963 | [23] 0.82 | [24] 0.983 | [25] 0.855 | [26] 0.954 | [27] 0.907 | [28] 0.98 | [29] 0.9 | [30] 1.01 | [31] 0.953 | [32] 0.938 | [33] 0.953 | S. cerevisiae deletion strains, locus YKL193C, strain SDS22, stronger effect = lower value 0.98 | [34] 0.976 | [35] 0.879 | [36] 0.928 | [37] 0.893 | [38] 0.912 | S. cerevisiae deletion strains, locus YMR001C, strain CDC5, stronger effect = lower value 0.983 | [39] 0.928 | S. cerevisiae deletion strains, locus YMR277W, strain FCP1, stronger effect = lower value 0.982 | [40] 0.988 | [41] 0.919 | S. cerevisiae deletion strains, locus YNL161W, strain CBK1, stronger effect = lower value 0.98 | [42] 0.995 | S. cerevisiae deletion strains, locus YNL207W, strain RIO2, stronger effect = lower value 0.982 | S. cerevisiae deletion strains, locus YNL222W, strain SSU72, stronger effect = lower value 0.987 | [43] 0.933 | S. cerevisiae deletion strains, locus YOL078W, strain AVO1, stronger effect = lower value 0.981 | [44] 0.92 | [45] 0.909 | [46] 0.983 | [47] 0.963 | S. cerevisiae deletion strains, locus YOR329C, strain SCD5, stronger effect = lower value 0.986 | [48] 0.902 | [49] 0.912 | [50] 0.988 | [51] 0.923 | S. cerevisiae deletion strains, locus YPR025C, strain CCL1, stronger effect = lower value 0.989 | [52] 0.983 | [53] 0.983 | S. cerevisiae deletion strains, strain NNK1, stronger effect = lower value 0.987 | S. cerevisiae deletion strains, strain TSCII, stronger effect = lower value 0.986

O=C(CSc1ccc(Cl)cc1)Nc1ccc(F)cc1
inactive: [57] 0.939 | [59] 0.942 | [81] 1 | S. cerevisiae deletion strains, locus YKL190W, strain CNB1, stronger effect = lower value 0.934 | [65] 0.884 | [67] 0.79 | [68] 0.826 | [69] 0.875 | [71] 0.948 | [72] 0.968 | [73] 0.925 | [82] 0.78 | [80] 0.919
active: [54] 0.909 | [55] 0.908 | [58] 0.803 | [60] 0.888 | [61] 0.924 | [20] 0.679 | [62] 0.888 | [63] 0.916 | [64] 0.823 | [66] 0.909 | [70] 0.916 | [74] 0.808 | [75] 0.923 | [76] 0.807 | [77] 0.782 | [78] 0.849 | [79] 0.608
